In PubChem BioAssay (Tox21):
Inconclusive results are not listed. Active and inactive are the calls of the source. Unless noted, calls come from the whole dose curve; as a rule, active = well fitted curve in the direction sought with a large enough effect in the repeat runs; inconclusive = weak or mixed curves; inactive = no such curve, though single readings can be large; an effect the other way counts as inactive or inconclusive.

What was measured:
[1] = target: Thyrotropin-releasing hormone receptor (Homo sapiens) (UniProt P34981); experiment: qHTS assay to identify small molecule agonists of the thyrotropin-releasing hormone receptor (TRHR) signaling pathway (AID 1346891; calls by dose curve; note: series mostly up to about 58 µM)
Sequence of Thyrotropin-releasing hormone receptor (Homo sapiens) (P34981 whole entry, looked up): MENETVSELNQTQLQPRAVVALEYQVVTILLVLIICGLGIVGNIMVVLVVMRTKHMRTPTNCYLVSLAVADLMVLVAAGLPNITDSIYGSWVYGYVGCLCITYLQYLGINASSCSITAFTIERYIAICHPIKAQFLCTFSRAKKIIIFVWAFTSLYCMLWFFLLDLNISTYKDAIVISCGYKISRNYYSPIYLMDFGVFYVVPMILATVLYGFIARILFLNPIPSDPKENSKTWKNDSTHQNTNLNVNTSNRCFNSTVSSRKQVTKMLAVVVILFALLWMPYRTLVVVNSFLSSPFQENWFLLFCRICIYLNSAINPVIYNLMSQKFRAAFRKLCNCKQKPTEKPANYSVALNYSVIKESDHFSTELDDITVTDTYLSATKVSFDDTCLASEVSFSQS
Outline: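 Screening of agonists relied on calcium signalling in HEK293 cells expressing human TRHR: dye loading 2 h at 37 °C preceded compound addition and a 3-min fluorescence time course.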

[2] = Human pregnane X receptor (PXR) small molecule agonists, qHTS cell viability counter screen (AID 1346977); note: nearly all actives have a fitted effect of over 50% in size; note: potency is the fitted concentration of half-maximal effect
Outline: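 Tox21 qHTS format; PXR-Luc HepG2, 2,000/well, charcoal-stripped FBS 5%. Cpd exposure 24hr. Read: CellTiter-Fluor fluorescence, multiplexed with luciferase.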

[3] = Caspase-3/7 induction in HepG2 cells by small molecules, qHTS assay (AID 1346978); note: nearly all actives have a fitted effect of over 15% in size
Outline: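 Wild-type HepG2 cells, 2,000/well, settled 5 hr at 37 C and 5% CO2, then compound-treated for 17 hr; caspase-3/7 activity read by luminescent Caspase-Glo 3/7 after 30 min at room temperature.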

[4] = Caspase-3/7 induction in CHO-K1 cells by small molecules, qHTS cell viability counter screen (AID 1346979); note: nearly all actives have a fitted effect of over 35% in size; note: potency is the fitted concentration of half-maximal effect
Outline: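 CellTiter-Fluor viability check, qHTS format: wild-type CHO-K1, 16hr compound treatment, 1hr reagent incubation, fluorescence read.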

[5] = Caspase-3/7 induction in CHO-K1 cells by small molecules, qHTS assay (AID 1346980); note: nearly all actives have a fitted effect of over 15% in size
Outline: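 Wild-type CHO-K1 cells exposed to compounds for 17hr at 37 C, 5% CO2. Caspase-3/7 activity then measured by Caspase-Glo 3/7 luminescence after 30min at room temperature.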

[6] = Caspase-3/7 induction in HepG2 cells by small molecules, qHTS cell viability counter screen (AID 1346981); note: nearly all actives have a fitted effect of over 30% in size; note: potency is the fitted concentration of half-maximal effect
Outline: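 Fluorescence read-out of live-cell protease activity (CellTiter-Fluor) after 1 hr with reagent. This was measured in the same wells as the caspase-3/7 luminescence, on HepG2 cells exposed to DMSO-dissolved compounds for 16 hr at 37 C.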

[7] = target: Nuclear receptor subfamily 1 group I member 2 (Homo sapiens) (UniProt O75469); experiment: Human pregnane X receptor (PXR) small molecule agonists, qHTS assay (AID 1346982); note: nearly all actives have a fitted effect of over 35% in size; note: potency is the fitted concentration of half-maximal effect
Sequence of Nuclear receptor subfamily 1 group I member 2 (Homo sapiens) (O75469 whole entry, looked up): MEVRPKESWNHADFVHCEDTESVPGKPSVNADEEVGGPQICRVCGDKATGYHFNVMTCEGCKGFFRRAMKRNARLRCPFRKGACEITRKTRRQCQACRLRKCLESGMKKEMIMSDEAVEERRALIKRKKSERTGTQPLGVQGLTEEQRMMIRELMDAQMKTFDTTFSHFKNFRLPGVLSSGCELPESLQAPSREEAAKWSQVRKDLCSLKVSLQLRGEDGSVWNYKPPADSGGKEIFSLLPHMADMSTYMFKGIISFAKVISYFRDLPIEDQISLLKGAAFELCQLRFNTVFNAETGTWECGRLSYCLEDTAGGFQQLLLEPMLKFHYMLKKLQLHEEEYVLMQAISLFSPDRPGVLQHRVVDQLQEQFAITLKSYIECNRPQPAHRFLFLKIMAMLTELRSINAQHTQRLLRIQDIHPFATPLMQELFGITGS
Outline: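 HepG2 PXR-Luc reporter line, 5% charcoal-stripped FBS; 5 hr pre-incubation, compound (DMSO) 24 hr at 37 C/5% CO2; ONE-Glo 30 min RT; luminescence read-out.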

[8] = target: Cytochrome P450 2D6 (Homo sapiens) (UniProt P10635); experiment: Cytochrome P450 Family 2 Subfamily D Member 6 (CYP2D6) small molecule antagonists: luciferase reporter qHTS assay (AID 1671196); note: nearly all actives have a fitted effect of over 50% in size; note: potency is the fitted concentration of half-maximal effect
Sequence of Cytochrome P450 2D6 (Homo sapiens) (P10635 whole entry, looked up): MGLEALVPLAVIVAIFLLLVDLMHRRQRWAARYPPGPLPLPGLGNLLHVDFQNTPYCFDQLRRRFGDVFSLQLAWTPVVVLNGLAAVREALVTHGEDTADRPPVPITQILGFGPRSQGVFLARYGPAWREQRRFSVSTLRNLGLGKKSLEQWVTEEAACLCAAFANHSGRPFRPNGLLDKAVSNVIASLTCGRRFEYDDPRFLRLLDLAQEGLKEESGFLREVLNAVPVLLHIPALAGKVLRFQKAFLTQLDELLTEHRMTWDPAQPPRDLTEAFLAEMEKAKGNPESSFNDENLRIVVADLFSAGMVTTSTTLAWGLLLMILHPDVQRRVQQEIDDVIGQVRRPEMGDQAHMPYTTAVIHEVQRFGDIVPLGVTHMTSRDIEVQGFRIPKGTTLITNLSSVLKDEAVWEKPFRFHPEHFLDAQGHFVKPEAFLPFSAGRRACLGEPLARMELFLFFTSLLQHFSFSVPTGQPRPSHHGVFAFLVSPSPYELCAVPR
Outline: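 Luminogenic proluciferin substrate, CYP2D6 enzyme; 10 min RT preincubation with compound, NADPH regeneration system added, 1 h RT. Stop/detection reagent, 20 min RT, luminescence read (RLU). Signal proportional to CYP activity.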

[9] = target: Cytochrome P450 2C9 (Homo sapiens) (UniProt P11712); experiment: Cytochrome P450 Family 2 Subfamily C Member 9 (CYP2C9) small molecule antagonists: luciferase reporter qHTS assay (AID 1671198); note: nearly all actives have a fitted effect of over 50% in size; note: potency is the fitted concentration of half-maximal effect
Sequence of Cytochrome P450 2C9 (Homo sapiens) (P11712 whole entry, looked up): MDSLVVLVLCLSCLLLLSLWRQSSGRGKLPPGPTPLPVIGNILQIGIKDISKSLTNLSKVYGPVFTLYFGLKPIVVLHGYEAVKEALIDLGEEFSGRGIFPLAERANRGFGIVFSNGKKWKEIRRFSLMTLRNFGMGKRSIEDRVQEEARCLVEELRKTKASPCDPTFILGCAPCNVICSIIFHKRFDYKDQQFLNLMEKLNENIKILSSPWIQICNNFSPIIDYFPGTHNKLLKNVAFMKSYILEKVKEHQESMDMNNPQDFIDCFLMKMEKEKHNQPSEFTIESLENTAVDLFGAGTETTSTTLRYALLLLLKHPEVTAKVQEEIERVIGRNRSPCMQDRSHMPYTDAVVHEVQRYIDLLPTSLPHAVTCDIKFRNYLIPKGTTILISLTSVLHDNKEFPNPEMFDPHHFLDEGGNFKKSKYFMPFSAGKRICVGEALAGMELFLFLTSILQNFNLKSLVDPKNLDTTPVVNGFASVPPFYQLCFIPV
Outline: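 P450-Glo proluciferin substrate with CYP2C9 enzyme; 10 min RT preincubation, then NADPH regeneration 1 h at 37C; luciferin detection reagent 20 min RT, luminescence in relative luminescence units.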

[10] = target: Cytochrome P450 1A2 (Homo sapiens) (UniProt P05177); experiment: Cytochrome P450 Family 1 Subfamily A Member 2 (CYP1A2) small molecule antagonists: luciferase reporter qHTS assay (AID 1671199); note: nearly all actives have a fitted effect of over 50% in size; note: potency is the fitted concentration of half-maximal effect
Sequence of Cytochrome P450 1A2 (Homo sapiens) (P05177 whole entry, looked up): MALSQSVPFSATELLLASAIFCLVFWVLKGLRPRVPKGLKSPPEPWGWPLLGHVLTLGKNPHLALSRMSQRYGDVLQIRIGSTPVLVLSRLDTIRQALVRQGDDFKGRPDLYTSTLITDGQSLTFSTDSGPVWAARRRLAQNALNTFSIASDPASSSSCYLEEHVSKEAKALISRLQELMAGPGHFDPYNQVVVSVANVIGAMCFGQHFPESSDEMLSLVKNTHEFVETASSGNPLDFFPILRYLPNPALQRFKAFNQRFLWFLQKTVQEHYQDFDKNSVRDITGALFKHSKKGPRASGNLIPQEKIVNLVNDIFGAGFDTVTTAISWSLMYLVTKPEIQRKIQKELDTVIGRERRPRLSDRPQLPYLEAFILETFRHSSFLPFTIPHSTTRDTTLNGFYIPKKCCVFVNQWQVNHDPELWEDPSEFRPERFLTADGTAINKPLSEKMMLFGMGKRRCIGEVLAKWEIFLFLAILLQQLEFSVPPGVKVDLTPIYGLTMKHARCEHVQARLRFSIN
Outline: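 Luminescence readout (relative luminescence units) after luciferin detection reagent, 20 min RT. Preceded by 1 h room-temperature CYP1A2 reaction with NADPH regeneration solution following 10 min compound preincubation with enzyme and proluciferin substrate. Furafylline positive control.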

[11] = target: Voltage-gated inwardly rectifying potassium channel KCNH2 (Homo sapiens) (UniProt Q12809); experiment: Human Ether-a-go-go-Related Gene (hERG) channel small molecule antagonists: fluorescence cell-based qHTS assay (AID 1671200); note: nearly all actives have a fitted effect of over 50% in size; note: potency is the fitted concentration of half-maximal effect
Sequence of Voltage-gated inwardly rectifying potassium channel KCNH2 (Homo sapiens) (Q12809 whole entry, looked up): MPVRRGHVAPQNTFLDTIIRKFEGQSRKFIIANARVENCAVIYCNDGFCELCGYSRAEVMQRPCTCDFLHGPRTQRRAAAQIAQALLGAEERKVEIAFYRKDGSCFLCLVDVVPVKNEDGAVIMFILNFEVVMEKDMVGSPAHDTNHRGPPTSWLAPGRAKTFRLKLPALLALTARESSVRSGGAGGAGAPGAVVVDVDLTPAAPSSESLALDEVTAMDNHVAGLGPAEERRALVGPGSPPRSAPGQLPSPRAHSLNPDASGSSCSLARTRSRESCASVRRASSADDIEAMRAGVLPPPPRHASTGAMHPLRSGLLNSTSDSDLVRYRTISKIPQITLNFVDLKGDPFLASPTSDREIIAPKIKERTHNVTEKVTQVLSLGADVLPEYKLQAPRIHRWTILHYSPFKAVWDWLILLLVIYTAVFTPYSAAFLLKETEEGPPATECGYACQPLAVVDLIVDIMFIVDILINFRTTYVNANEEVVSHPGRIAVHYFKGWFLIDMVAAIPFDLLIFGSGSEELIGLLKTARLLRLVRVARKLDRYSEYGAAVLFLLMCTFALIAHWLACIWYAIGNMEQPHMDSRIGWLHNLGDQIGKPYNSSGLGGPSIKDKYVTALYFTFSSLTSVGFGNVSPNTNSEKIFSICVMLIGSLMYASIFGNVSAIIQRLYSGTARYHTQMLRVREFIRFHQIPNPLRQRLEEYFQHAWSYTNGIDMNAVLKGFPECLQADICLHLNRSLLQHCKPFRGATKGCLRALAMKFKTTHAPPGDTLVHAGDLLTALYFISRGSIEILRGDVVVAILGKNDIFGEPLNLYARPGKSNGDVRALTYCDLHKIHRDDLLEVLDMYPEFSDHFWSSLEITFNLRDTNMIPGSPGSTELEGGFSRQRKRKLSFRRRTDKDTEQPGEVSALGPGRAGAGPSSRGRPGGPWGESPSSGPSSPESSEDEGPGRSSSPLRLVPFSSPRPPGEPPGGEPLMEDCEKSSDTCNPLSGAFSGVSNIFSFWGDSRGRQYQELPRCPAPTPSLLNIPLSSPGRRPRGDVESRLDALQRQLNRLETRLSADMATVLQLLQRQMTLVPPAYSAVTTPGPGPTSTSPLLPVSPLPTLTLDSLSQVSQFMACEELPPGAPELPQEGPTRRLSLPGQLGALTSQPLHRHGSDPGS
Outline: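 Kinetic two-minute fluorescence traces, sampled at 1 s, were collected following thallium stimulus of U2OS cells (1000 per well) that had been cultured overnight at 37 C and loaded with FluxOR II.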

[12] = target: Cytochrome P450 3A4 (Homo sapiens) (UniProt P08684); experiment: Cytochrome P450 Family 3 Subfamily A Member 4 (CYP3A4) small molecule antagonists: luciferase reporter qHTS assay (AID 1671201); note: nearly all actives have a fitted effect of over 50% in size; note: potency is the fitted concentration of half-maximal effect
Sequence of Cytochrome P450 3A4 (Homo sapiens) (P08684 whole entry, looked up): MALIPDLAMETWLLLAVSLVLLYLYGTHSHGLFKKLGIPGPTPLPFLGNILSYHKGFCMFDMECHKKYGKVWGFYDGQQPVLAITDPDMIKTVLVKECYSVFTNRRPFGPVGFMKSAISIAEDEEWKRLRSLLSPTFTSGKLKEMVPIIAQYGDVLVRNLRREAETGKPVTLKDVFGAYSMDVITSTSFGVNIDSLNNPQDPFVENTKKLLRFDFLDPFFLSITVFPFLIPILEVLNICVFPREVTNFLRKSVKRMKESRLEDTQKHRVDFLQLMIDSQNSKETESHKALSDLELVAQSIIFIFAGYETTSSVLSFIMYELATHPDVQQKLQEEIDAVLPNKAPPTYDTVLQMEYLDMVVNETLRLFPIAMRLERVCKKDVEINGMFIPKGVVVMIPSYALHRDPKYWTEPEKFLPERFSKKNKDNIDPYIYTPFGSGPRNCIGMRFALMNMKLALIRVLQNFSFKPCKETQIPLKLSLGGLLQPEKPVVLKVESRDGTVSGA
Outline: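 Proluciferin-to-luciferin conversion by CYP3A4, NADPH-regenerated, 1 h RT; luminescence read as RLU. Ketoconazole as control.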

[13] = target: Nuclear receptor subfamily 1 group I member 2 (Rattus norvegicus) (UniProt Q9R1A7); experiment: Rat pregnane X receptor (rPXR) activation by small molecules, qHTS assay (AID 1346983); details: rPXR luciferase reporter cells, One-Glo luminescence, 24 h; max activation: hits give high values; note: nearly all actives have a fitted effect of over 20% in size; note: potency is the fitted concentration of half-maximal effect
Sequence of Nuclear receptor subfamily 1 group I member 2 (Rattus norvegicus) (Q9R1A7 whole entry, looked up): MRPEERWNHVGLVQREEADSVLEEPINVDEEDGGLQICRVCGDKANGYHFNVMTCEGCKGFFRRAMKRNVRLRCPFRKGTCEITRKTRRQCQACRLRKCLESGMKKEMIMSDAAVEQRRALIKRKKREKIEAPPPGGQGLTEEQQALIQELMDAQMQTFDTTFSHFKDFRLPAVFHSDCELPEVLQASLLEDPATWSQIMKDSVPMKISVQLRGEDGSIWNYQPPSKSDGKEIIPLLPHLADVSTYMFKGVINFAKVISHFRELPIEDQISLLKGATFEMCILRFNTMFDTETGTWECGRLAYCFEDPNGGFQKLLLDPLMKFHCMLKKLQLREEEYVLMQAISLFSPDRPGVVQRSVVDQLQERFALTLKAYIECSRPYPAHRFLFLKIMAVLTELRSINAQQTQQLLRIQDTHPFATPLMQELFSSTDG
Outline: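 Cell-based rPXR activation assay: rPXR cells, 2,000 per well, rested 5hr at 37 C, then exposed to compounds in DMSO for 24 hr at 37 C. Luciferase activity read by One-Glo luminescence after 30 min at room temperature.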

[14] = target: Nuclear receptor subfamily 1 group I member 2 (Homo sapiens) (UniProt O75469); experiment: CYP3A4 induction through human pregnane X receptor (PXR) by small molecules, qHTS assay (AID 1346984); note: nearly all actives have a fitted effect of over 40% in size; note: potency is the fitted concentration of half-maximal effect
Outline: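 HepG2-derived DPX-2 line carrying PXR plus a CYP3A4-promoter luciferase reporter; cells plated 5 hr, compound-exposed 24 hr at 37C. CYP3A4 activity probed with 3uM (final) Luciferin-IPA for 3hr, then luciferase read after One-Glo.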

[15] = target: Nuclear receptor subfamily 1 group I member 2 (Homo sapiens) (UniProt O75469); experiment: Human pregnane X receptor (PXR) activation by small molecules, qHTS assay (AID 1346985); note: nearly all actives have a fitted effect of over 40% in size; note: potency is the fitted concentration of half-maximal effect
Outline: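 DPX-2 cells (HepG2 co-transfected with a PXR response element and a CYP3A4-promoter luciferase construct) were seeded at 2,000 per well, rested 5 hr at 37C, then exposed to DMSO-dissolved compounds for 24 hr. Activation was read as luciferase luminescence.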

[16] = target: Cytochrome P450 2C19 (Homo sapiens) (UniProt P33261); experiment: Cytochrome P450 Family 2 Subfamily C Member 19 (CYP2C19) small molecule antagonists: luciferase reporter qHTS assay (AID 1671197); note: nearly all actives have a fitted effect of over 65% in size; note: potency is the fitted concentration of half-maximal effect
Sequence of Cytochrome P450 2C19 (Homo sapiens) (P33261 whole entry, looked up): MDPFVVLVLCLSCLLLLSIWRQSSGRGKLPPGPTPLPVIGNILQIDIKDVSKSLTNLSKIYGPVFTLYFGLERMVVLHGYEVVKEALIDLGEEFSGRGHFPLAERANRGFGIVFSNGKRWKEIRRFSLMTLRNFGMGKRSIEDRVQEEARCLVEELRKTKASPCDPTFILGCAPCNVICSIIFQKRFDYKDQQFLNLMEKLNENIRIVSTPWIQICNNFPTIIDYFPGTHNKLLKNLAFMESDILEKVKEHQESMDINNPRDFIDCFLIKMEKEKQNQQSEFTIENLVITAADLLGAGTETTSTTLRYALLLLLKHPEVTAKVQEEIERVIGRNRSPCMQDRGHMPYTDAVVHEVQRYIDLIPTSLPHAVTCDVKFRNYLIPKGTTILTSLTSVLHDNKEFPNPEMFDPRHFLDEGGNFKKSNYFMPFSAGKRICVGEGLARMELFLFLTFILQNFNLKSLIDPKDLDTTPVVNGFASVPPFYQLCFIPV
Outline: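 Luminescent readout of CYP2C19 activity: luciferin product detected 20 min after adding detection reagent. Before that, compound and enzyme-substrate mix preincubated 10 min at room temperature; NADPH-regenerating system started a 1 h, 37C reaction. Ketoconazole as positive control.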
% is set by controls: 0 for no effect and ±100 for the full control effect.

CN(C(=O)C(Cl)Cl)c1ccc(OC(=O)c2ccco2)cc1
active: Potency [9] 15.5 µM
inactive: Potency [1] | Potency [2] | Potency [3] | Potency [4] | outcome [5] | Potency [6] | Potency [7] | Potency [8] | Potency [10] | Potency [11] | Potency [12]

CCNC(=O)N1CCN(CCCC(c2ccc(F)cc2)c2ccc(F)cc2)CC1
active: Potency [2] 13.3 µM | Potency [4] 26.6 µM | Potency [6] 29.8 µM | Potency [7] 26.6 µM | Potency [11] 0.107 µM
inactive: Potency [1] | Potency [3] | outcome [5] | max activation [13] -17% | Potency [14] | Potency [15] | Potency [10] | Potency [12]

CCC(C)=O
inactive: Potency [1] | Potency [2] | Potency [3] | Potency [4] | outcome [5] | Potency [6] | Potency [7] | Potency [8] | Potency [16] | Potency [9] | Potency [11] | Potency [12]

Cc1cc(OI)c(C(C)C)cc1-c1cc(C(C)C)c(OI)cc1C
active: Potency [7] 29.8 µM | Potency [15] 15.8 µM | Potency [16] 8.71 µM | Potency [9] 17.4 µM
inactive: Potency [1] | Potency [2] | Potency [3] | Potency [4] | outcome [5] | Potency [6] | max activation [13] 0.407% | Potency [8] | Potency [11] | Potency [12]

CCCCC(CC)CNCC(CC)CCCC (centres undefined)
inactive: Potency [1] | Potency [2] | Potency [3] | Potency [4] | outcome [5] | Potency [6] | Potency [7] | Potency [9] | Potency [11] | Potency [12]
active: Potency [8] 0.199 µM | Potency [16] 35.3 µM

CC(=O)OCC(=O)[C@H]1CC[C@H]2[C@@H]3CCC4=CC(=O)CC[C@]4(C)[C@H]3CC[C@]12C
inactive: Potency [1] | Potency [2] | Potency [3] | Potency [4] | outcome [5] | Potency [6] | Potency [7] | max activation [13] 2.69% | Potency [14] | Potency [15] | Potency [10] | Potency [11] | Potency [12]
active: Potency [16] 9.77 µM | Potency [9] 7.76 µM

O=C(O)c1ccc(CO)o1
inactive: Potency [1] | Potency [2] | Potency [3] | Potency [4] | outcome [5] | Potency [6] | Potency [7] | Potency [16] | Potency [9] | Potency [11] | Potency [12]
active: Potency [8] 18.2 µM | Potency [10] 64.4 µM

CCC(C(=O)OCCOCCN(CC)CC)c1ccccc1 (centres undefined)
inactive: Potency [1] | Potency [2] | Potency [3] | Potency [4] | outcome [5] | Potency [6] | Potency [7] | max activation [13] -2.49% | Potency [14] | Potency [15] | Potency [16] | Potency [9] | Potency [10] | Potency [11] | Potency [12]
active: Potency [8] 13.8 µM

NCC1CCCC(CN)C1 (centres undefined)
inactive: Potency [1] | Potency [2] | Potency [3] | Potency [4] | outcome [5] | Potency [6] | Potency [7] | Potency [16] | Potency [9] | Potency [10] | Potency [11] | Potency [12]
active: Potency [8] 14.2 µM

O=[N+]([O-])c1cccc(S(=O)(=O)NCCNS(=O)(=O)c2cccc([N+](=O)[O-])c2)c1
inactive: Potency [1] | Potency [2] | Potency [3] | Potency [4] | outcome [5] | Potency [6] | Potency [10]
active: Potency [7] 13.3 µM | Potency [14] 7.94 µM | Potency [15] 14.1 µM | Potency [16] 3.09 µM | Potency [9] 8.71 µM

COc1ccccc1N=Nc1c(S(=O)(=O)O)cc2cc(S(=O)(=O)O)cc(NC(C)=O)c2c1O
active: Potency [2] 22.9 µM | Potency [4] 25.7 µM | Potency [6] 25.7 µM | Potency [8] 33.5 µM | Potency [16] 29.8 µM | Potency [9] 33.5 µM | Potency [10] 33.5 µM | Potency [12] 33.5 µM
inactive: Potency [1] | Potency [3] | outcome [5] | Potency [7]

O=C(CS)OCCOC(=O)CS
active: Potency [10] 39.9 µM | Potency [12] 28.3 µM
inactive: Potency [1] | Potency [2] | Potency [3] | Potency [4] | outcome [5] | Potency [6] | Potency [7] | Potency [8] | Potency [16] | Potency [11]

COC(=O)[C@@H]1CC2=CC(=O)CC[C@]2(C)[C@@]23O[C@@H]2C[C@@]2(C)[C@@H](CC[C@@]24CCC(=O)O4)[C@H]13
inactive: Potency [1] | Potency [2] | Potency [3] | Potency [4] | outcome [5] | Potency [6] | Potency [7] | max activation [13] -1.51% | Potency [14] | Potency [15] | Potency [9] | Potency [10] | Potency [11] | Potency [12]

C[C@@H]1C[C@H]2[C@@H]3CCC4=CC(=O)C=C[C@]4(C)[C@@]3(F)[C@@H](O)C[C@]2(C)[C@H]1C(=O)CO
inactive: Potency [1] | Potency [2] | Potency [3] | Potency [4] | outcome [5] | Potency [6] | Potency [14] | Potency [15] | Potency [8] | Potency [10] | Potency [11]
active: Potency [7] 18.8 µM | Potency [13] 2.51 µM | Potency [16] 8.71 µM | Potency [9] 15.5 µM

CC1(C)C(=O)N(Br)C(=O)N1Cl
active: Potency [16] 71 µM | Potency [9] 63.3 µM
inactive: Potency [1] | Potency [2] | Potency [3] | Potency [4] | outcome [5] | Potency [6] | Potency [7] | Potency [8] | Potency [11]

ON(Cc1ccccc1)Cc1ccccc1
inactive: Potency [1] | Potency [2] | Potency [3] | Potency [4] | outcome [5] | Potency [6]
active: Potency [7] 34.4 µM | Potency [8] 35.6 µM | Potency [16] 7.1 µM | Potency [10] 5.64 µM | Potency [12] 10 µM

CCCCCCOC(=O)CCCCCCCC(=O)OCCCCCC
inactive: Potency [1] | Potency [2] | Potency [3] | Potency [4] | outcome [5] | Potency [6] | Potency [7] | Potency [8] | Potency [16] | Potency [9] | Potency [11] | Potency [12]
